# Results from the supplement of paper PMC6607015.
# Counter-ions that a name gives are not always drawn.
# Key:
# Details in all cases: compound concentration in added solution (µM; 5 µl added to 20 µl cells): 10; 18 h
# A431 [1] = assay: LBPA endosome anti-LBPA integrated intensity (sum per cell), Z-score; higher = more LBPA staining
# Outline: (§1)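 Z-scores normalised in AcuityXpress are given for per-cell integrated LBPA or filipin intensity, measured whole-cell or within LBPA endosomes by MetaXpress segmentation. Cells (HeLa MZ or A431, 3,500 per well in 20 µl) were seeded onto 5 µl of 10 µM compound solution in duplicate 384-well imaging plates and fixed in 4% PFA after 18 h.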
# HeLa MZ [2] = assay: as above
# Outline: as §1
# A431 [3] = assay: whole-cell filipin (free cholesterol) integrated intensity, Z-score; higher = more cholesterol staining
# Outline: as §1
# HeLa MZ [4] = assay: as above
# Outline: as §1
# A431 [5] = assay: filipin (cholesterol) integrated intensity within LBPA endosomes, Z-score; higher = more cholesterol in LBPA endosomes
# Outline: as §1
# HeLa MZ [6] = assay: as above
# Outline: as §1
SMILES,LBPA endosome anti-LBPA integrated intensity (z-score) (A431 [1]),LBPA endosome anti-LBPA integrated intensity (z-score) (HeLa MZ [2]),whole-cell filipin (z-score) (A431 [3]),whole-cell filipin (z-score) (HeLa MZ [4]),filipin (z-score) (A431 [5]),filipin (z-score) (HeLa MZ [6])
CCCCCN(C)CCC(O)(P(=O)(O)O)P(=O)(O)O [Ibandronate sodium],-0.326,0.467,-0.0185,0.267,-0.423,-0.352
Clc1cnccn1 [2-Chloropyrazine],-0.346,-0.401,0.139,-0.365,-0.401,-0.492
O=C(O)c1cn(-c2ccc(F)cc2)c2cc(N3CCNCC3)c(F)cc2c1=O [Sarafloxacin],-0.35,-0.0848,0.000583,-0.426,-0.428,-0.434
COc1cc(N)c(Cl)cc1C(=O)NC1CCN(CCCOc2ccc(F)cc2)CC1OC (centres undefined) [Cisapride],0.467,0.977,-0.114,0.308,0.0889,0.672
CCOC(=O)N1CCC(=C2c3ccc(Cl)cc3CCc3cccnc32)CC1 [Loratadine],0.316,0.865,0.633,0.548,0.439,0.942
COc1cc(C)c(/C=C/C(C)=C/C=C/C(C)=C/C(=O)O)c(C)c1C [Acitretin],-0.624,-0.537,0.514,0.218,-0.413,-0.258
Cc1nc2n(c(=O)c1CCN1CCC(c3noc4cc(F)ccc34)CC1)CCCC2 [Risperidone],0.208,1.64,0.491,0.264,-0.0506,0.539
CC1(C)S[C@@H]2[C@H](NC(=O)[C@H](N)c3ccc(O)cc3)C(=O)N2[C@H]1C(=O)O [Amoxicillin],-0.419,0.0287,-0.393,-0.0853,-0.524,-0.539
CC[N+](CC)(CC)CCOc1cccc(OCC[N+](CC)(CC)CC)c1OCC[N+](CC)(CC)CC [Gallamine triethiodide],-0.558,-0.807,-0.891,-0.384,-0.526,-0.576
O=C1CN(/N=C/c2ccc([N+](=O)[O-])o2)C(=O)N1 [Nitrofurantoin],-0.475,-1.22,-0.354,-0.515,-0.501,-0.575
CCOC(=O)c1ccc(N)cc1 [Benzocaine],-0.607,-1.32,-0.4,-0.36,-0.613,-0.643
CCC(C)(C)C(=O)O[C@H]1C[C@@H](C)C=C2C=C[C@H](C)[C@H](CC[C@@H]3C[C@@H](O)CC(=O)O3)[C@H]21 [Simvastatin],-0.965,-1.54,-0.982,-0.319,-0.637,0.381
Cc1ccccc1OCC(O)CO (centres undefined) [Mephenesin],-0.324,0.139,-0.27,0.183,-0.409,-0.223
CN1CCC[C@@H]1CCO[C@](C)(c1ccccc1)c1ccc(Cl)cc1 [Clemastine fumarate],2.28,0.882,0.619,-0.348,2.73,1.84
Cn1nnc2c(C(N)=O)ncn2c1=O [Temozolomide],-0.384,0.224,-0.454,0.0676,-0.437,-0.627
COc1cc([S+](C)[O-])ccc1-c1nc2cccnc2[nH]1 (centres undefined) [Sulmazole],-0.64,-1.23,-0.818,-0.362,-0.483,-0.399
NS(=O)(=O)c1cc(C2(O)NC(=O)c3ccccc32)ccc1Cl (centres undefined) [Chlorthalidone],-0.286,-0.349,-0.587,-0.924,-0.516,-0.608
CCCCC(=O)O[C@H]1CC[C@H]2[C@@H]3CCc4cc(O)ccc4[C@H]3CC[C@]12C [Estradiol Valerate],-0.347,-0.788,0.103,0.191,-0.224,-0.226
CCN(CC)CCNC(=O)c1ccc(N)cc1 [Procainamide hydrochloride],-0.492,0.0584,-0.628,0.713,-0.428,-0.159
O=C(c1ccc(F)cc1)C1CCN(CCn2c(=O)[nH]c3ccccc3c2=O)CC1 [Ketanserin tartrate hydrate],0.533,0.294,0.959,0.523,0.805,0.808
Clc1ccc(CO/N=C(\Cn2ccnc2)c2ccc(Cl)cc2Cl)c(Cl)c1 [Oxiconazole Nitrate],0.391,1.11,1.4,1.62,0.64,0.784
CCN(CCCCOC(=O)c1ccc(OC)c(OC)c1)C(C)Cc1ccc(OC)cc1 (centres undefined) [Mebeverine hydrochloride],2.42,2.15,1.9,1.63,2.46,2.74
CN(C)CCCN1c2ccccc2CCc2ccccc21 [Imipramine hydrochloride],0.746,0.11,0.885,-0.699,1.08,0.828
CNCCCC1c2ccccc2C=Cc2ccccc21 [Protriptyline hydrochloride],2.36,2.29,1.72,0.684,2.34,2.5
